Experimental findings from PubChem BioAssay are described below.

As usually defined, the inhibition is the relative decrease from the control value, in per cent.

The nature of experiment [1]: inhibitors of TNFa-induced NFkB p65 translocation, primary screen, imaging, HUVEC, MLSMR starter and 10KST1 sets (AID 438;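 active means inhibition above 20% together with a positive visual image hit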;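 further: compound added about 3h40 before a 20 min TNFalpha stimulation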;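 on inhibition: signal is the nuclear over cytoplasmic p65 intensity ratio per well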). The following applies: HUVEC TNFa-induced p65 nuclear translocation; cell count: measured here: nuclei count (cytotoxicity indicator), at 2.08 µM; inhibition: at 2 µM, stronger effect = higher value, 0% TNFa-plus-vehicle, 100% no-TNFa wells.
A short description of experiment [2]: reduction of polyQ htt aggregates in cells – imaging, exon1htt(103Q)mCFP cells, high-content imaging, primary screen (AID 483;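 active means visual image review flags a hit and inhibition of aggregation exceeds 20%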;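 further: compound exposure lasted 3 days before fixation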;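 on nuclei count: percent of the per-plate median nuclei count of sample wells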). The following applies: exon1htt(103Q)mCFP cell line, aggregate imaging, at 2 µM; inhibition of aggregation: stronger effect = higher value; nuclei count: measured here: cell count, toxicity.
Experiment [3] in a line: endothelial E-selectin expression blockers – imaging, HUVEC, immunofluorescence, MLSMR starter and 10KST1 sets, primary screen (AID 487;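 active means visually confirmed hit in the image check and inhibition above 20%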;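 on inhibition: signal is fraction of cell area covered by stained E-selectin grains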;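 on nuclei count: 100% = median nuclei count of all wells on the same plate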). The following applies: HUVEC TNFalpha-induced E-selectin immunofluorescence imaging, at 2 µM; inhibition: stronger effect = higher value; nuclei count: measured here: cell number, toxicity.
Experiment [4] addresses Voltage-gated potassium channel subunit beta-2 (Rattus norvegicus) (UniProt P62483). The experiment is described as follows: inhibitors of rat Kvbeta2 reductase activity – biochemical, NADPH fluorescence, primary screen (AID 622;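 active means fluorescence slope higher than the sample average by over 3 SD, cut at about -0.22 in these data, passing the limit was not always enough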;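 further: slope of raw intensity against log time taken from 70 to 1610 s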). The following applies: recombinant KvBeta, 4-cyanobenzaldehyde reduction, at 10 µM, stronger effect = higher value.
For experiment [5] the target is unchanged. Nature of the experiment: enhancers of rat Kvbeta2 NADPH turnover – biochemical, NADPH fluorescence, primary screen (AID 623).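 Further: fluorescence intensity change per second fitted from 20 to 320 s.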 The following applies: Recombinant KvBeta, NADPH fluorescence decrease slope, 10 min; at 10 µM; stronger effect = lower value.
Experiment [6] concerns the target Alpha-2C adrenergic receptor (Homo sapiens) (UniProt P18825). The experiment is described as follows: compounds altering alpha2C-coupled GIRK flux – cell-based, HEK293 alpha2C/GIRK1/2, thallium flux, primary screen (AID 624;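 active means fluorescence slope after compound addition differing from the mean of all screened samples at 99.7% confidence, in either direction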;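 further: slope of fluorescence ratio to pre-addition baseline per second over 15 to 24 s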). The following applies: thallium flux BTC fluorescence, at 10 µM, actives lie on both sides.
The nature of experiment [7]: blockers of RIG-like receptor reporter activation – cell-based, Sendai virus stimulus, luciferase, 10K MLSCN set, TLR/RLR signaling modifier project, primary screen (AID 602276;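 active means inhibition at or above 50% at 10 µM; inactive means inhibition below 50%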;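 further: firefly luciferase from ISG56 promoter only with Renilla not read in this screen; 0% = Sendai virus plus DMSO and 100% = medium plus DMSO without virus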). The following applies: HEK293 RL24 IRF3 luciferase reporter, at 10 µM, stronger effect = higher value. (In general: In a reporter assay the amount or activity of a reporter protein is the signal.)
A short description of experiment [8]: TLR3 IRF3 reporter activation blockers – cell-based, poly I:C stimulus, luciferase, 10K MLSCN set, primary screen (AID 602277;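 active means inhibition of the reporter signal at or above 50%; inactive means inhibition below 50%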). The following applies: HEK293-TLR3 RL24 IRF3 luciferase reporter, at 10 µM, stronger effect = higher value.

The structures appear in SMILES notation. Active and inactive are the calls of the source.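 How the source made its calls, unless noted: active means NADPH fluorescence slope more negative than the mean of all samples by about 3 SD, 99.7% confidence; inactive means the rest.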

Sequence of Voltage-gated potassium channel subunit beta-2 (Rattus norvegicus) (P62483 whole entry, looked up): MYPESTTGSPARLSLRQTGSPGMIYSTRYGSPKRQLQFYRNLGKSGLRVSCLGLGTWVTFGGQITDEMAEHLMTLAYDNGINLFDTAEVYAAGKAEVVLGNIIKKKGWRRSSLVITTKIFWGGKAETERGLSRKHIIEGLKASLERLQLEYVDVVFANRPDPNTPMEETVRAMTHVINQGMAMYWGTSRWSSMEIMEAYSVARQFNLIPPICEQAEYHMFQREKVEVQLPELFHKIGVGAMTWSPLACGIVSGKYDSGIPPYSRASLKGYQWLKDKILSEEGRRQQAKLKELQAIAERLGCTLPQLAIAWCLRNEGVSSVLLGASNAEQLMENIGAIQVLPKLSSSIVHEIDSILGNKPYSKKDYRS
Sequence of Alpha-2C adrenergic receptor (Homo sapiens) (P18825 whole entry, looked up): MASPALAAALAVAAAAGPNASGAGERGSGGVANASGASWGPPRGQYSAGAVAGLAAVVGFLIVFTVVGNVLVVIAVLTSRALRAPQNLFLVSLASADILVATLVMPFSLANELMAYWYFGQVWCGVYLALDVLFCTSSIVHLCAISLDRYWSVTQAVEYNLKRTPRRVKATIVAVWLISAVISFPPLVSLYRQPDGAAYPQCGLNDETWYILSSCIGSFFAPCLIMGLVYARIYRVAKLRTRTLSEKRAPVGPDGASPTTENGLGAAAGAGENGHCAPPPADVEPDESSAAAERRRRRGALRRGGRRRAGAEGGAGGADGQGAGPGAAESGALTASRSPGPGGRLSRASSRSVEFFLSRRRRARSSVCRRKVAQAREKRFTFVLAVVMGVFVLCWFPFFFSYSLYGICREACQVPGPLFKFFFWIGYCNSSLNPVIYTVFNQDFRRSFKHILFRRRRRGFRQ

In the case of `O=C(CCN1C(=O)COc2ccccc21)NCCCN1CCN(c2ccccc2F)CC1`, in experiment [1], the cell count worked out at 660. Further, the inhibition in experiment [1] was -7.1% (inactive); in experiment [3], -82.2% (inactive); in experiment [7], 11.7% (inactive); in experiment [8], 15% (inactive). Also, in experiment [2], the inhibition of aggregation was -1.6% (inactive). Besides, the nuclei count in experiment [2] was found to be 73.9%; in experiment [3], 93.3%. Also, in experiment [4], the fluorescence slope was -0.425 (inactive). Also, in experiment [5], the NADPH fluorescence slope was -2.7e-05 (inactive). Also, the slope in experiment [6] is 0.004 (inactive).

As to `CN(C1CCCCC1)S(=O)(=O)c1ccc(S(=O)(=O)N2CCN(CCC#N)CC2)cc1`, in experiment [1], the cell count was found to be 698. In addition, the inhibition in experiment [1] is 0% (inactive); in experiment [3] it was -53.2% (inactive); in experiment [7] it was 3.23% (inactive); in experiment [8] it was 15.8% (inactive). In experiment [2], the inhibition of aggregation was 28.2% (inactive). Also, the nuclei count in experiment [2] amounted to 124%; in experiment [3] it was 107%. Further, the fluorescence slope in experiment [4] was -0.527 (inactive). Also, in experiment [5], the NADPH fluorescence slope was -3.3e-06 (inactive). For the same compound, the slope in experiment [6] was 0.00618 (inactive).

Regarding `O=C(Nc1ccc2c(c1)OCCO2)C1CCCN(S(=O)(=O)c2cnc[nH]2)C1` (centres undefined), the cell count in experiment [1] was 628. For the same compound, the inhibition in experiment [1] is 4.1% (inactive); in experiment [3] it was -29.5% (inactive); in experiment [7], -16.1% (inactive); in experiment [8], -6.55% (inactive). Besides, the inhibition of aggregation in experiment [2] is -8% (inactive). Besides, the figures for the nuclei count in experiment [2] and in experiment [3] were 102% and 114%, respectively. In addition, the fluorescence slope in experiment [4] is -0.563 (inactive). For the same compound, in experiment [5], the NADPH fluorescence slope is -4.5e-07 (inactive). Further, the slope in experiment [6] was 0.00662 (inactive).

`N#Cc1ccc(-c2csc(NC(=O)C3CC3)n2)cc1`: the cell count in experiment [1] turned out to be 718. Moreover, the inhibition in experiment [1] is -9.6% (inactive); in experiment [3], -25.2% (inactive); in experiment [7], -27.3% (inactive); in experiment [8] it was -86% (inactive). Also, in experiment [2], the inhibition of aggregation is 33.4% (inactive). For the same compound, the nuclei count came to 93.9% in experiment [2] and 116% in experiment [3]. For the same compound, in experiment [4], the fluorescence slope was -0.502 (inactive). Further, in experiment [5], the NADPH fluorescence slope is -1.9e-05 (inactive). Besides, the slope in experiment [6] is 0.00647 (inactive).

`CC(C)C(NC(=O)c1ccccc1NC(=O)c1ccco1)C(=O)O` (centres undefined): in experiment [1], the cell count was 368. For the same compound, the inhibition in experiment [1] is 1.7% (inactive); in experiment [3], -32.6% (inactive); in experiment [7], 19% (inactive); in experiment [8] it was 21.5% (inactive). Further, the inhibition of aggregation in experiment [2] is -3.4% (inactive). Moreover, the nuclei count is 103% in experiment [2] and 115% in experiment [3]. For the same compound, the fluorescence slope in experiment [4] is -0.622 (inactive). Also, the NADPH fluorescence slope in experiment [5] was -3.3e-05 (inactive). Moreover, the slope in experiment [6] is 0.00599 (inactive).

For the compound `Cn1c(=O)c2ncn(CC(=O)NCCOc3ccc(C(C)(C)C)cc3)c2n(C)c1=O`, the cell count in experiment [1] was 762. In addition, the inhibition in experiment [1] was 2.2% (inactive); in experiment [3] it was -15.3% (inactive); in experiment [7] it was -12.6% (inactive); in experiment [8], -14.5% (inactive). Moreover, the inhibition of aggregation in experiment [2] was -9.8% (inactive). For the same compound, the nuclei count in experiment [2] is 103%; in experiment [3], 106%. Moreover, the fluorescence slope in experiment [4] is -0.582 (inactive). Further, the NADPH fluorescence slope in experiment [5] is -3.7e-05 (inactive). Also, the slope in experiment [6] is 0.00671 (inactive).

Consider `CCS(=O)(=O)N1CCCC(c2nc(-c3cccc(OC)c3)no2)C1` (centres undefined), for which the cell count in experiment [1] was found to be 730. In addition, the inhibition in experiment [1] was -52% (inactive); in experiment [3], -66.1% (inactive); in experiment [7] it was -28.7% (inactive); in experiment [8] it was -59.2% (inactive). In addition, the inhibition of aggregation in experiment [2] was -9.9% (inactive). Further, the nuclei count was found to be 92.1% in experiment [2] and 104% in experiment [3]. In experiment [4], the fluorescence slope is -0.535 (inactive). In experiment [5], the NADPH fluorescence slope was 1.2e-05 (inactive). The slope in experiment [6] is 0.00638 (inactive).

With `CCN1C(=O)C2(C(C#N)=C(N)Oc3n[nH]c(C(C)C)c32)c2ccccc21` (centres undefined), the cell count in experiment [1] came to 679. The inhibition was -4.5% (inactive) in experiment [1], 2.2% (inactive) in experiment [3], 20.9% (inactive) in experiment [7] and 21.2% (inactive) in experiment [8]. The inhibition of aggregation in experiment [2] is -20.7% (inactive). Moreover, the nuclei count in experiment [2] came to 104%; in experiment [3], 97%. For the same compound, in experiment [4], the fluorescence slope is -0.485 (inactive). The NADPH fluorescence slope in experiment [5] is -3.1e-05 (inactive). The slope in experiment [6] is 0.005 (inactive).

Regarding `COc1ccccc1N1CCN(CC(O)c2ccc3cc[nH]c3c2)CC1` (centres undefined), the cell count in experiment [1] is 633. Moreover, the inhibition in experiment [1] was -3.9% (inactive); in experiment [3] it was -43.4% (inactive); in experiment [7], -0.148% (inactive); in experiment [8], 27.7% (inactive). Further, the inhibition of aggregation in experiment [2] was 3.6% (inactive). In addition, the values for the nuclei count in experiment [2] and in experiment [3] were 114% and 105%, respectively. For the same compound, in experiment [4], the fluorescence slope was -0.54 (inactive). Besides, the NADPH fluorescence slope in experiment [5] was -1.4e-05 (inactive). Also, the slope in experiment [6] was 0.0062 (inactive).

For `CCCOC(=O)CSc1nc(N)c(C#N)c(CC)c1C#N`, the cell count in experiment [1] turned out to be 377. Besides, the inhibition in experiment [1] is 3.3% (inactive); in experiment [3], -97.1% (inactive); in experiment [7], -7.11% (inactive); in experiment [8], -13.9% (inactive). Besides, the inhibition of aggregation in experiment [2] is 18% (inactive). Besides, the nuclei count in experiment [2] stood at 97.7%; in experiment [3], 113%. In addition, the fluorescence slope in experiment [4] was -0.532 (inactive). Besides, in experiment [5], the NADPH fluorescence slope was -2.3e-05 (inactive). Also, the slope in experiment [6] was 0.00456 (inactive).

`Cn1c(=N)c(S(=O)(=O)c2ccc(Cl)cc2)cc2c(=O)n3ccccc3nc21`: the cell count in experiment [1] worked out at 294. In addition, the inhibition in experiment [1] is 1.6% (inactive); in experiment [3] it was 10.2% (inactive); in experiment [7], 8.16% (inactive); in experiment [8], 40.1% (inactive). For the same compound, the inhibition of aggregation in experiment [2] is -0.4% (inactive). The results for the nuclei count in experiment [2] and in experiment [3] were 97.1% and 94.5%, respectively. Also, the fluorescence slope in experiment [4] was -0.405 (inactive). For the same compound, in experiment [5], the NADPH fluorescence slope is -4.7e-05 (inactive). In addition, the slope in experiment [6] was 0.00398 (inactive).

Turning to `c1ccc(-n2ncc3c(NCc4cccs4)ncnc32)cc1`, in experiment [1], the cell count is 338. Moreover, the inhibition in experiment [1] was -5.7% (inactive); in experiment [3], -3.7% (inactive); in experiment [7], -19.7% (inactive); in experiment [8] it was -78.7% (inactive). Moreover, in experiment [2], the inhibition of aggregation is -6% (inactive). Also, the figures for the nuclei count in experiment [2] and in experiment [3] were 94.4% and 118%, respectively. Besides, the fluorescence slope in experiment [4] is -0.415 (inactive). For the same compound, the NADPH fluorescence slope in experiment [5] was -4.2e-05 (inactive). The slope in experiment [6] is 0.00561 (inactive).

Regarding `O=C1CC(c2ccccc2)Cc2nc(N3CCc4ccccc43)ncc21` (centres undefined), in experiment [1], the cell count stood at 403. Besides, the inhibition in experiment [1] is 1.2% (inactive); in experiment [3], -134% (inactive); in experiment [7], 9.74% (inactive); in experiment [8], 2.35% (inactive). For the same compound, in experiment [2], the inhibition of aggregation is -14.1% (inactive). For the same compound, the figures for the nuclei count in experiment [2] and in experiment [3] were 95.7% and 183%, respectively. The fluorescence slope in experiment [4] was -0.0564 (inactive). Also, in experiment [5], the NADPH fluorescence slope was -1.7e-05 (inactive). For the same compound, the slope in experiment [6] is 0.00498 (inactive).

On to `O=C(NCc1nc2ccccc2[nH]1)c1ccc(Cl)c(S(=O)(=O)N2CCCC2)c1`, for which, in experiment [1], the cell count was determined as 594. Also, the inhibition in experiment [1] is -15.4% (inactive); in experiment [3] it was 47% (inactive); in experiment [7], -7.84% (inactive); in experiment [8], -15.6% (inactive). Also, the inhibition of aggregation in experiment [2] was -35.2% (inactive). Moreover, the nuclei count came out at 101% in experiment [2] and 112% in experiment [3]. Besides, the fluorescence slope in experiment [4] is -0.531 (inactive). Further, the NADPH fluorescence slope in experiment [5] is 2.5e-05 (inactive). Moreover, in experiment [6], the slope was 0.00466 (inactive).
